The source of these data is PubChem BioAssay.

Assay [1] concerns Wnt5a (protein binding on small-molecule microarray). Kind of assay: small molecules binding Wnt5a protein – biophysical, small-molecule microarray, 635/667 nm fluorescence, primary screen (AID 1142).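 Further: fluorescence read at 667 nm with signal to noise per printed feature.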 Particulars: 635 nm fluorescence, higher = more signal.
Assay [2] in a line: ATP-based viability of Huh7 replicon cells – cell-based, CellTiter-Glo luminescence, basal, 48 h, cytotoxicity control for HCV replication inhibitor project, primary screen (AID 1143).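 Further: Huh7 hepatoma cells carrying a hepatitis C replication reporter with no stimulus; test concentration not given here.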 Particulars: higher = more signal, called active from +8 up or from −8 down. (In general: In antiviral work, replicon cells carry a viral genome segment that copies itself.)
Assay [3] can be described thus: Pseudomonas biofilm growth suppression – PAO1 strain, BacTiter-Glo luminescence, LB-PBS, primary screen (AID 1144). The note with it: P. aeruginosa PAO1 biofilm, 12 h, higher = more signal.
The nature of assay [4]: basal CRE-LacZ reporter activity in PC12 – cell-based, unstimulated, primary screen (AID 1145). Particulars: no forskolin, luminescence, 4.5 h, higher = more signal, called active from +8 up or from −8 down.
Assay [5] is described as follows: forskolin-driven CRE-LacZ activity in PC12 – cell-based, CRE-LacZ reporter, forskolin-stimulated, primary screen (AID 1146).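 Further: PC12 cells with 6xCRE LacZ reporter stimulated by forskolin 10 µM; beta-galactosidase reporter signal reflecting CREB driven transcription.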 Particulars: luminescence, 4.5 h, higher = more signal, called active from +8 up or from −8 down.
For assay [6], the target named is Streptavidin (Streptomyces avidinii) (UniProt P22629). Description: compounds binding control protein streptavidin – biophysical, small-molecule microarray, 635/667 nm fluorescence, artefact control for SMM compound annotation, primary screen (AID 1147).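 Further: signal reflects streptavidin binding to arrayed compounds as a control protein.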 Particulars: higher = more signal.
Streptavidin (Streptomyces avidinii), sequence (P22629 whole entry, looked up): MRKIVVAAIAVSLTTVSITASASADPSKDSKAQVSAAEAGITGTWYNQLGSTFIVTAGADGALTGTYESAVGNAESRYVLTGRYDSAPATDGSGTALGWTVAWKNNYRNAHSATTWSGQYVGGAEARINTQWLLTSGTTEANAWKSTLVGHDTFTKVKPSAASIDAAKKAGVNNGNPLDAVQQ
Assay [7] is described as follows: probe aInhba binding on compound microarray – biochemical, small-molecule microarray, 635/667 nm fluorescence, primary screen (AID 1148).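 Further: score merges 667nm spot fluorescence with signal-to-noise for antibody binding to printed compounds.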 Particulars: higher = more signal.
For assay [8], the target named is Torsin-1A (Homo sapiens) (UniProt O14656). Description: TOR1A wild-type binding on microarray – cell lysate, small-molecule microarray, lysate, 635/667 nm, primary screen (AID 1149). Particulars: COS7 hTOR1A-WT lysate, 635 nm fluorescence, higher = more signal.
Torsin-1A (Homo sapiens), sequence (O14656 whole entry, looked up): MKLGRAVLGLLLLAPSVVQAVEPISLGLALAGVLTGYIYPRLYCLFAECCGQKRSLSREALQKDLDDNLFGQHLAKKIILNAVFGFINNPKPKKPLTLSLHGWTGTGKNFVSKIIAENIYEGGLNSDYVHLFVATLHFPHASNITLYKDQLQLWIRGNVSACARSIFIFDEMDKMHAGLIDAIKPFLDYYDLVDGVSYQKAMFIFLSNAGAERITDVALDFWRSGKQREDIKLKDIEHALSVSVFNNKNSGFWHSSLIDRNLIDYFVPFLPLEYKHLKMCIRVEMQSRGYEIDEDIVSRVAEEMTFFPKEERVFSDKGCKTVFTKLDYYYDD
Assay [9] has the same target. Kind of assay: torsin A mutant lysate binding on microarrays – cell lysate, small-molecule microarray, COS7 lysate, 635/667 nm fluorescence, primary screen (AID 1150).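 Further: score pools 667 nm emission and signal to noise measuring lysate protein binding.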 Particulars: COS7 hTOR1A mutant lysate, 635 nm fluorescence, higher = more signal.
The subject of assay [10] is Sonic hedgehog protein (Shh). Description: Sonic hedgehog microarray binding compounds – biochemical, small-molecule microarray, 635/667 nm fluorescence, primary screen (AID 1151).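 Further: Shh protein binding to compounds spotted on small-molecule microarray slides; score combines spot fluorescence intensity with signal-to-noise across triplicate slides.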 Particulars: 635 nm fluorescence, higher = more signal.
Assay [11] is described as follows: optical density shifts of acrAB sulA E. coli – strain DRC41, OD650, 48 h, E. coli filamentation inducer project, primary screen (AID 1152).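 Further: E. coli MC1000 strain DRC41 lacking acrAB efflux pump and sulA.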 The note with it: higher = more signal, called active from +8 up or from −8 down.
A short description of assay [12]: probe aLefty1 binding on compound microarray – biochemical, small-molecule microarray, 635/667 nm fluorescence, primary screen (AID 1153).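 Further: score merges spot fluorescence with signal-to-noise ratio from the scanned slide images.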 The note with it: higher = more signal.
Assay [13] is described as follows: plasmodial surface anion channel blockers, osmotic lysis – cell-based, P. falciparum Indochina, OD700, 1 h, primary screen (AID 1154). Particulars: P. falciparum Indochina infected RBC osmotic lysis, higher = more signal, called active from +8 up or from −8 down.
The nature of assay [14]: plasmodial surface anion channel blockers, osmotic lysis – cell-based, P. falciparum Indochina, OD700, 2 h, primary screen (AID 1155).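 Further: lysis reports solute entry through the parasite surface anion channel PSAC.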 The note with it: P. falciparum Indochina infected erythrocytes, higher = more signal, called active from +8 up or from −8 down.
A short description of assay [15]: changes in parasitized red cell lysis, either direction – P. falciparum Indochina, OD700, 3 h, PSAC antagonist project, primary screen (AID 1156). The note with it: P. falciparum-infected erythrocytes, osmotic lysis, higher = more signal, called active from +8 up or from −8 down.
Assay [16] in a line: plasmodial surface anion channel blockers, osmotic lysis – cell-based, P. falciparum Indochina, OD700, 18 h, primary screen (AID 1157). Particulars: P. falciparum Indochina infected erythrocytes, osmotic lysis OD700, 18 h; higher = more signal, called active from +8 up or from −8 down.
The nature of assay [17]: S6 kinase pathway phospho-S6 level changes – cell-based, A549, cytoblot, luminescence, serum-stimulated, primary screen (AID 1158).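 Further: serum-stimulated A549 lung adenocarcinoma cells; signal is phosphorylated S6 detected by cytoblot immunostaining with HRP secondary.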 The note with it: 5 h, higher = more signal.
Assay [18] addresses NADPH oxidase 2 (Homo sapiens) (UniProt P04839). Kind of assay: compounds shifting NOX2 Amplex Red fluorescence – cell-based, HEK293-NOX2, PMA-stimulated, NOX inhibitor project, primary screen (AID 1159). Further: test concentration not given here. Particulars: 45 min, higher = more signal, called active from +8 up or from −8 down.
In assay [19] the target is NADPH oxidase 4 (Homo sapiens) (UniProt Q9NPH5). Description: compounds shifting NOX4 Amplex Red fluorescence – cell-based, HEK293-NOX4, tetracycline-induced, NOX inhibitor project, primary screen (AID 1160). Particulars: HEK293-NOX4, Amplex Red H2O2 fluorescence, 45 min; higher = more signal, called active from +8 up or from −8 down.
NADPH oxidase 4 (Homo sapiens), sequence (Q9NPH5 whole entry, looked up): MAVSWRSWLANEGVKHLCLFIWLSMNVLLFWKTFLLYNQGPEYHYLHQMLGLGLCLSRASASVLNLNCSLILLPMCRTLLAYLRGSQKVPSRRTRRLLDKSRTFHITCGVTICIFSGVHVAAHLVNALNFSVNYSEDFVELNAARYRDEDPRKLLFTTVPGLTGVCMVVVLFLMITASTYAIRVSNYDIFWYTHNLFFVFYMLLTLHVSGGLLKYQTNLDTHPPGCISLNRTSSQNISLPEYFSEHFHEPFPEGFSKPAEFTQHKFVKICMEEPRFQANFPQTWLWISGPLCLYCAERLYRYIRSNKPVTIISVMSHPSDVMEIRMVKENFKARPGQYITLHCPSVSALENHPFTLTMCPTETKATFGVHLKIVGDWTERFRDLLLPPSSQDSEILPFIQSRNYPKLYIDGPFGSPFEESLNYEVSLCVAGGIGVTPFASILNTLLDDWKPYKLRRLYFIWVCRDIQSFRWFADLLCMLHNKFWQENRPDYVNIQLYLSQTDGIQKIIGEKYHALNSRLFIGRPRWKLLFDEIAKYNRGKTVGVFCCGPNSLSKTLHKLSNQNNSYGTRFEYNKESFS
In assay [20] the target is NADPH oxidase 5 (Homo sapiens) (UniProt Q96PH1). Description: compounds shifting NOX5 Amplex Red fluorescence – cell-based, HEK293-NOX5, NOX inhibitor project, primary screen (AID 1161). The note with it: HEK293-NOX5, ionomycin, 45 min, higher = more signal.
NADPH oxidase 5 (Homo sapiens), sequence (Q96PH1 whole entry, looked up): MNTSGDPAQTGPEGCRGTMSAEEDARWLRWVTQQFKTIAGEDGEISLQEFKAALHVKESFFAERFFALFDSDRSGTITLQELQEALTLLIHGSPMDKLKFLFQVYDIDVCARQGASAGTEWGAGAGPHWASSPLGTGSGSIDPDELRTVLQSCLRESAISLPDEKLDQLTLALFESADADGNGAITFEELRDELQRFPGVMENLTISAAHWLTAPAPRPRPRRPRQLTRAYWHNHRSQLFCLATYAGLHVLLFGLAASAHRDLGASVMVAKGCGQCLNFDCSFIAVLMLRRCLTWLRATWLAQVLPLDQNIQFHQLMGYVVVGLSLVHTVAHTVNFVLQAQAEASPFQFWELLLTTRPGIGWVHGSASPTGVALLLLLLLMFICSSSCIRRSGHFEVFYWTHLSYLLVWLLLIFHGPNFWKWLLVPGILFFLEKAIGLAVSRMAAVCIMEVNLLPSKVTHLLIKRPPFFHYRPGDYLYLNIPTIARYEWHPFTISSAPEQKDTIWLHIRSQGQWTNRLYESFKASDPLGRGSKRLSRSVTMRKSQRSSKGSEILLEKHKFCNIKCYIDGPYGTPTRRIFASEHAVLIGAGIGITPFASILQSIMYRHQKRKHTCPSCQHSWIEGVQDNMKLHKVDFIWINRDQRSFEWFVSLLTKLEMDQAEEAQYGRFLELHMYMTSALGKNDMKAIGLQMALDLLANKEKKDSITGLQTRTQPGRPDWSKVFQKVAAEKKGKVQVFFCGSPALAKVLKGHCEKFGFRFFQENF

Calls of active or inactive are those of the source. Unless noted, how the calls were made is not given here.

NADPH oxidase 2 (Homo sapiens), sequence (P04839 whole entry, looked up): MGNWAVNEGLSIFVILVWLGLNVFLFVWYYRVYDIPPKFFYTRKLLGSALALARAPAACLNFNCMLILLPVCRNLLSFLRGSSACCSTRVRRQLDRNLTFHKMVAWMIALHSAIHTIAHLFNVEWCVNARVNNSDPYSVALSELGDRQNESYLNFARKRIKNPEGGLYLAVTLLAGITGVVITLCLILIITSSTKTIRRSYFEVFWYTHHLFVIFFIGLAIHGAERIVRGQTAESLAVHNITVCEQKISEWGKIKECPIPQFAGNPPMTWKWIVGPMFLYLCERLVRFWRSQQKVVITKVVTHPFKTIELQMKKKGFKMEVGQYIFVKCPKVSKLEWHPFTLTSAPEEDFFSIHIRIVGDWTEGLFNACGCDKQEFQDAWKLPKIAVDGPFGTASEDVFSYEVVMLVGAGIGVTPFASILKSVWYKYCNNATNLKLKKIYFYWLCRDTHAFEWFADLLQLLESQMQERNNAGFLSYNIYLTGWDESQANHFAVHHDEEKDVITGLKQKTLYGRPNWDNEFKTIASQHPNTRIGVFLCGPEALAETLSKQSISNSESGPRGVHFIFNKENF

With `O=C(NN=C1C[C@@H](O)[C@@H](O)[C@@H]2[C@@H]3C(=O)N(c4cccc(Oc5ccccc5)c4)C(=O)[C@@H]3CC[C@H]12)OCc1ccccc1`, the composite z-score in [1] is -0.132; in [6] it was 1.68; in assay [7] it was -0.128; in the assay with Torsin-1A (Homo sapiens) [8] it was 0.0142; with Torsin-1A (Homo sapiens) [9], -0.104; in assay [10], -0.689. In [12], this compound registered a composite z-score of 0.0406. For the same compound, the z-score in [2] was -1.24 (inactive); in [3], 1.3 (inactive); in assay [4] it was -0.0199 (inactive); in assay [5] it was 0.0693 (inactive); in [11], -0.155 (inactive); in assay [13], 2.26 (inactive). In addition, the z-score in [14] is 1.1 (inactive); in assay [15], 2.32 (inactive); in assay [16], 0.527 (inactive); in assay [17], -0.738; in assay [18], 1.25 (inactive); in assay [19], 0.056 (inactive). For the same compound, the z-score in assay [20] worked out at 0.825.

Turning to `CCCNC(=O)[C@@H]1c2ccccc2C(=O)N(Cc2ccccc2Cl)[C@H]1c1ccc(CO)cc1`, the composite z-score stood at 0.4 in [1]; 0.802 in assay [6]; 0.264 in assay [7]; 0.174 with Torsin-1A (Homo sapiens) [8]; 0.461 in the assay with Torsin-1A (Homo sapiens) [9]; 1.9 in [10]. The compound further yielded a composite z-score in assay [12] of 0.227. The z-score in [2] is -1.44 (inactive); in assay [3], 0.378 (inactive); in [4], -0.412 (inactive); in assay [5], -0.366 (inactive); in assay [11] it was 2.47 (inactive); in assay [13], 1.8 (inactive). In addition, the z-score is 0.0323 (inactive) in assay [14]; 0.621 (inactive) in assay [15]; -0.505 (inactive) in assay [16]; 0.335 in assay [17]; -0.988 (inactive) in assay [18]; 0.601 (inactive) in assay [19]. Besides, in assay [20], the z-score is -0.33.

With `C[C@H](c1ccccc1)N1C(=O)[C@H]2[C@@H]3C(=CC[C@H]2C1=O)C(=O)[C@H]1O[C@H]1[C@H]3O`, the composite z-score in assay [1] is -0.103; in assay [6], 0.108; in [7] it was -0.0474; with Torsin-1A (Homo sapiens) [8], 0.25; with Torsin-1A (Homo sapiens) [9], -0.0342; in assay [10], 0.469. Moreover, in assay [12], the composite z-score is -0.239. Also, the z-score in assay [2] was -7.43 (inactive); in assay [3], 1.16 (inactive); in assay [4] it was 0.699 (inactive); in assay [5], 4.29 (inactive); in [11], 0.0931 (inactive); in assay [13], -0.564 (inactive). In addition, the z-score was -0.0275 (inactive) in [14]; 0.163 (inactive) in assay [15]; -0.0165 (inactive) in assay [16]; -0.836 in assay [17]; -0.76 (inactive) in assay [18]; -0.156 (inactive) in assay [19]. The z-score in assay [20] is 1.13.

Consider `CCOC(=O)C[C@H]1[C@H](OC(=O)c2cc3ccccc3oc2=O)[C@@H](NC(=O)c2ccc3ccccc3n2)c2cc(OCCCO)ccc2N1C(=O)c1ccccc1`, for which the composite z-score stood at 0.537 in assay [1]; 0.28 in assay [6]; 0.0345 in assay [7]; 0.354 in the assay with Torsin-1A (Homo sapiens) [8]; 1.37 with Torsin-1A (Homo sapiens) [9]; 0.574 in assay [10]. For the same compound, the composite z-score in assay [12] stood at 0.0793. For the same compound, the z-score was -2.98 (inactive) in [2]; 0.287 (inactive) in assay [3]; 11.9 (active) in assay [4]; 0.576 (inactive) in assay [5]; 0.571 (inactive) in assay [11]; 1.31 (inactive) in assay [13]. In addition, the z-score was -0.639 (inactive) in assay [14]; 0.628 (inactive) in assay [15]; -1.83 (inactive) in assay [16]; 0.63 in assay [17]; -0.253 (inactive) in assay [18]; -0.654 (inactive) in [19]. Also, in assay [20], the z-score was found to be 0.86.
